# The list is not random: actives were taken first. Their share in the collection is about 2.9%.
# D3 antag: qHTS of D3 Dopamine Receptor Antagonist: qHTS; D(3) dopamine receptor (Homo sapiens), P35462; D3R cells, DiscoveRx beta-arrestin luminescence, antagonist mode; stronger effect = lower value; max response, negative = inhibition, %; actives 2.5% (n = 360,000); in the data active = max response below about -50%; inconclusive = no clear call, values can overlap the other calls; also: % is scaled to controls: 0 for no effect and ±100 for the full control effect
# Target sequence (P35462 whole entry, looked up): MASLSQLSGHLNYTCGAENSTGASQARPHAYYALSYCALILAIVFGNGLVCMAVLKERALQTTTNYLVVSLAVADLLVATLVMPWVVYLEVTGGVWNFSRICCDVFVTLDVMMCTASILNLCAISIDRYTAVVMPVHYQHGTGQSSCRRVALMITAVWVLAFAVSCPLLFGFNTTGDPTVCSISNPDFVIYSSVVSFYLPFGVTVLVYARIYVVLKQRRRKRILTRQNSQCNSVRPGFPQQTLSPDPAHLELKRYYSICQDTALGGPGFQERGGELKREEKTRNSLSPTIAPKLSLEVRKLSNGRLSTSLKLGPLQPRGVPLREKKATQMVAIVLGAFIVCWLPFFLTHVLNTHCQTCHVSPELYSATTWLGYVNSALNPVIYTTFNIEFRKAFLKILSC
#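 Cells plated overnight at 1500 cells/well, then exposed to library compounds with dopamine controls for 90 minutes at 37 degrees C. DiscoveRx reagent added for 30–60 minutes at room temperature; luminescence read, quantitative HTS format.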
# mIDH1 inhibitor: qHTS for Inhibitors of mutant isocitrate dehydrogenase 1 (IDH1): qHTS; Isocitrate dehydrogenase [NADP] cytoplasmic (Homo sapiens), O75874; IDH1-R132H enzyme, NADPH consumption, diaphorase/resazurin fluorescence; Potency, µM (top dose mostly 76.6 µM), without a hit: at the top dose activity change, negative = inhibition, most hits filed as inhibitors; actives 0.093% (n = 390,000); AID 602179, 2012; also: potency is read from the fitted curve at half-maximal effect; % is scaled to controls: 0 for no effect and ±100 for the full control effect; nearly all actives have a fitted effect of over 65% in size
#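 IDH1-R132H (0.5 ug/mL dispensed) in pH 7.5 Tris buffer was preincubated 30 min with compound, then given a substrate mix of 0.016 mM NADPH and 2 mM alpha-KG for 80 min at room temperature; remaining NADPH was read by diaphorase/resazurin fluorescence.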
# a7 integrin act: qHTS for Activators of Integrin-Mediated Alleviation for Muscular Dystrophy; alpha7betagal myoblasts, beta-gal FDG fluorescence, 48 h; Potency, µM (top dose mostly 38.3 µM), for inactives: top-dose activation, most hits filed as activators; actives 0.064% (n = 350,000); AID 624291, 2012;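 also: potency is read from the fitted curve at half-maximal effect; 100% = response of the positive control SU9516; nearly all actives have a fitted effect of over 60% in size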
#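 Alpha7betagal+/- myoblasts (passage 13) were plated 16-24 hr, then exposed to compounds (1:260 dilution of DMSO stock) for 48 hours at 37C. After MPER lysis, β-galactosidase reporter activity was read as FDG fluorescence (ex 480/em 540) after 30 minutes.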
# B2AR arrestin: qHTS assay of beta-arrestin-biased ligands of beta2-adrenergic receptor | beta-arrestin recruitment to beta2AR, cell-based reporter | actives 0.02% (n = 330,000) | Potency, µM (top dose mostly 46.1 µM), without a hit: at the highest dose activation, actives largely listed as activators;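 also: potency is read from the fitted curve at half-maximal effect; 0% = DMSO controls and full agonism = EC100 isoproterenol or metaproterenol; nearly all actives have a fitted effect of over 65% in size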
# D3 ag: qHTS of D3 Dopamine Receptor Agonist: qHTS; D3R DiscoveRx beta-arrestin cells, luminescence, 90 min; max activation, %; actives 0.58% (n = 410,000); in the data active = max activation above about 30%; also: 0% is about no effect
#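 Agonist mode: compounds and dopamine controls were applied to plated cells for 90 min at 37 degrees C after an overnight attachment at 1500 cells/well. Luminescent read-out followed 30 - 60 minutes at room temperature with DiscoveRx detection reagent.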
# Active calls of the source: *; ? = inconclusive; · = no result given. Unless noted, calls follow the shape of the dose curve; as a rule, active = well fitted curve in the direction sought with a large enough effect; inconclusive = small, poorly fitted or top-dose-only effect, or another doubt; inactive = no such curve, though single readings can be large; an effect the other way counts as inactive or inconclusive.
SMILES,D3 antag,mIDH1 inhibitor,a7 integrin act,B2AR arrestin,D3 ag
CCN1CCCC1CNC(=O)c1[nH]c2ccc(OC)cc2c1C (configuration not stated),-61*,-8%,16%,0%,-15
Cc1ccccc1NC(=O)CSc1cn(CC(=O)N(C(C)C)C(C)C)c2ccccc12,·,-17%,·,·,-2
O=C(CCN1CCC(c2ccccc2)C1)c1ccc2c(c1)OCCO2 (configuration not stated),-66*,-7%,·,0%,-87
CC(C(=O)NCC1CCCCC1)N1CCc2ccccc2C1 (configuration not stated),-77*,-5%,-37%,0%,-11
CCOC(=O)C1=C(CS(=O)(=O)c2ccc(C)cc2)NC(=O)NC1c1ccc(C(C)C)cc1 (configuration not stated),·,-3%,·,·,-16
CCOC(=O)/C(=C/c1ccc(OC(F)F)cc1)C1=Nn2c(nnc2-c2ccc(Cl)cc2)SC1,-62*,3%,-62%,·,-17
CCN(CC)S(=O)(=O)c1ccc(C(=O)Nc2nc3c(Cl)cc(Cl)cc3s2)cc1,·,10%,·,·,4
COc1cc(OC)cc(C(=O)N[C@@H](CCSC)c2nc3ccccc3[nH]2)c1,-56*,-7%,15%,-1%,-7
CN(C)c1ccc(/C=C2\CCC/C(=C\c3ccccc3)C2=O)cc1,-3,2%,0%,0%,8
COc1ccc(NC(=O)C2CCN(S(=O)(=O)c3c(C)noc3/C=C/c3cccs3)CC2)cc1Cl,·,-18%,·,·,-1
Fc1ccccc1N1CCN(CC2CC3C=CC2C3)CC1 (configuration not stated),-71*,0%,-1%,0%,12
O=C(CCN1C(=O)/C(=C/c2cccs2)SC1=S)N1CCCCC1,11,0%,-36%,0%,34*
Oc1c(Br)cc(Br)cc1/C=N/c1nccs1,-55*,-1%,-37%,0%,-23
COc1ccccc1NS(=O)(=O)c1ccc(C(=O)NCC2(N(C)C)CCCCC2)cc1,-25,2%,-9%,0%,-8
N=C1N=C(N)c2cc3ccccc3cc21,·,·,·,·,4
c1ccc(CCCN2CCN(c3ccccn3)CC2)cc1,-62*,0%,3%,-1%,11
CCN1C(=O)[C@H]2[C@@H](c3ccc(-c4ccccc4)c(OC)c3)N[C@@](CC(C)C)(C(=O)OC)[C@H]2C1=O,-51*,-3%,1%,0%,-31
COc1cc(CCN=Cc2cc(Cl)cc(Cl)c2O)c([N+](=O)[O-])cc1OC,-50*,·,·,·,-22
CCOCCc1nnc(NC(=O)Cc2c(F)cccc2Cl)s1,-7,9%,10%,0%,35*
Cc1cccc(C(=O)Nc2ccc(C(=O)/C=C/c3cccnc3)cc2)c1,-81*,4%,-24%,-4%,-12
COc1ccc(CCNC(=O)CSc2cn(CCNC(=O)c3cccc(C(F)(F)F)c3)c3ccccc23)cc1OC,·,-7%,·,·,8
OC(CCCN1CCCCC1)(c1ccccc1)c1ccc(C(F)(F)F)cc1 (configuration not stated),-99*,0%,-58%,·,-23
CCOc1ccc(Sc2cc(C(=O)NCCc3ccc(OC)c(OC)c3)c3ccccc3n2)cc1,·,-6%,·,·,11
CCCCn1c(-c2ccccc2C)nc2cc3[nH]c(=O)c(C(C)C)nc3cc21,-64*,-13%,-8%,3%,0
COc1ccc(C(=O)n2nc(-c3ccco3)nc2NCc2cccs2)cc1,·,4%,·,·,4
SMILES,D3 antag,mIDH1 inhibitor,a7 integrin act,B2AR arrestin,D3 ag
O=[N+]([O-])c1cc(C(F)(F)F)ccc1NC1CCN(Cc2ccccc2)C1 (configuration not stated),-74*,0%,-50%,0%,-28
Cc1occc1-c1nnc(SCC(=O)Nc2ccccc2-c2ccccc2)n1C,-57*,4%,0%,0%,-4
CCCc1nn2c(=O)cc(COC(=O)c3ccc(NC(=O)CCc4ccccc4)cc3)nc2s1,·,-24%,·,·,-8
CCOc1cc(C2c3c(-c4ccccc4O)n[nH]c3C(=O)N2Cc2cccnc2)ccc1O (configuration not stated),·,7%,·,·,7
Cc1oc2c(c(C)cc3oc(=O)c(CC(=O)NCCc4ccccc4F)c(C)c32)c1C,·,-14%,·,·,-19
CCOc1ccc(-c2nc(S(=O)(=O)c3ccccc3)c(NC)o2)cc1,6,3%,0%,-1%,7
O=C(COc1ccccc1)NC1CCS(=O)(=O)C1 (configuration not stated),-5,0%,?,0%,1
COc1ccc(CCNC(=O)c2cnn(-c3ccc(F)cc3)c2C2CCN(C(=O)OC(C)(C)C)CC2)c(OC)c1,·,-1%,·,·,6
CCO[C@@H]1OC(C(=O)NCc2ccccc2)=C[C@H](c2cn(C(C)=O)c3ccccc23)[C@H]1CCCO,8,-7%,-3%,1%,67*
COC(=O)CN1C(=O)CSc2ccc(S(=O)(=O)Nc3ccc(F)c(Cl)c3)cc21,·,7%,·,·,2
CCn1c(Cc2ccccc2)nnc1SCC(=O)Nc1ccc2c(c1)OCCO2,18,5%,-1%,0%,35*
CCNc1nc2c(c(=O)[nH]c(=O)n2C)n1CC(O)COc1ccc(Cl)cc1Cl (configuration not stated),·,·,·,·,-11
Fc1ccc(CN2CCN(c3ncccn3)CC2)cc1,-17,-1%,-5%,0%,51*
CC(=O)Nc1cccc(Nc2nc3ccccc3n3c(C)nnc23)c1,·,3%,·,·,8
Cc1ccc(C(=O)NCCC(=O)N2CCC3(CC2)NCCc2[nH]cnc23)cc1C,-1,-6%,3%,0%,4
CN1CCN(S(=O)(=O)c2cc(C(F)(F)F)ccc2Cl)CC1,-2,14%,-36%,3%,-3
COC(=O)c1c(-c2ccc(Cl)cc2)noc1N1CCN(c2ccc(OC)cc2)CC1,·,-8%,·,·,69*
O=C(N/N=C/c1cc(Cl)cc([N+](=O)[O-])c1O)c1ccc2c(c1)OCO2,-67*,2%,-18%,-1%,-26
Cc1ccc(CN2CCN(c3ccccn3)CC2)s1,?,7%,-8%,0%,60*
COc1ccc(-c2noc(Cn3c(=O)c4ccccc4n(CC(=O)Nc4cccc(C(F)(F)F)c4)c3=O)n2)cc1,·,6%,·,·,-8
Cc1sc2ncnc(N3CCCCC3)c2c1C,30,4%,-20%,-2%,8
Cc1nc2ccccn2c(=O)c1CCN1CCC(C(=O)c2ccc(F)cc2)CC1,-112*,-3%,·,0%,-95
O=C(NC(c1ccc(Cl)cc1)c1cnccn1)C1CCN(Cc2ccccc2)CC1 (configuration not stated),19,·,·,·,-15

# Screens (PubChem BioAssay)
